# Positions count from the first letter of the chain named.
# What was measured:
# Experiment in all cases: PBM; 200 nM protein, PBS
# Settings in all cases: dsDNA, one strand shown
# HOXA7 [1] = target: HOXA7 (Homo sapiens, UniProt P31268 116-202)
# HOXA2 [2] = target: HOXA2 (Homo sapiens, UniProt O43364 129-215, R185T)
# NKX2-6 = target: T1, NKX2-6 (Homo sapiens, UniProt A6NCS4 118-204, R150C)
# T1 sequence: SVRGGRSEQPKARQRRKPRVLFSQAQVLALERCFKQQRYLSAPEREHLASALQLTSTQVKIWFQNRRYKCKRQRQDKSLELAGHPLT
# HOXA2 [3] = target: HOXA2 (Homo sapiens, UniProt O43364 129-215, R185K)
# HOXA2 [4] = target: HOXA2 (Homo sapiens, UniProt O43364 129-215, Y150S)
# HOXA7 [5] = target: HOXA7 (Homo sapiens, UniProt P31268 116-202, W177C)
# HOXA2 [6] = target: HOXA2 (Homo sapiens, UniProt O43364 129-215)
# MSX2 [7] = target: MSX2 (Homo sapiens, UniProt P35548 130-214, R199I)
# MSX2 [8] = target: MSX2 (Homo sapiens, UniProt P35548 130-214)
# MSX2 [9] = target: MSX2 (Homo sapiens, UniProt P35548 130-214, F161Y)
# PAX4 [10] = target: T2, PAX4 (Homo sapiens, UniProt O43316 9-242, R200K)
# T2 sequence: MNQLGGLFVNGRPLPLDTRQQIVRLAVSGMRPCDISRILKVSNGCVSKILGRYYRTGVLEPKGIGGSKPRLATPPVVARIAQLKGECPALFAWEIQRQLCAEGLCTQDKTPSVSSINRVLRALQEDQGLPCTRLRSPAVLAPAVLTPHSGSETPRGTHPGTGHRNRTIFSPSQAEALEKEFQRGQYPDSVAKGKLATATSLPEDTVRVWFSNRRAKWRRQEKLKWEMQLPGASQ
# PAX4 [11] = target: T3, PAX4 (Homo sapiens, UniProt O43316 9-242)
# T3 sequence: T2 sequence with K192R
# ALX1 [12] = target: ALX1 (Homo sapiens, UniProt Q15699 118-204, L144V)
# PAX4 [13] = target: T4, PAX4 (Homo sapiens, UniProt O43316 9-242, R200Q)
# T4 sequence: T2 sequence with K192Q
# ALX1 [14] = target: ALX1 (Homo sapiens, UniProt Q15699 118-204, L144R)
# PAX4 [15] = target: T5, PAX4 (Homo sapiens, UniProt O43316 9-242, F177V)
# T5 sequence: T2 sequence with F169V, K192R
# PAX4 [16] = target: T6, PAX4 (Homo sapiens, UniProt O43316 9-242, F177Y)
# T6 sequence: T2 sequence with F169Y, K192R
# VAX1 [17] = target: VAX1 (Homo sapiens, UniProt Q5SQQ9 86-172)
# VAX1 [18] = target: VAX1 (Homo sapiens, UniProt Q5SQQ9 86-172, T142I)
# PAX4 [19] = target: T7, PAX4 (Homo sapiens, UniProt O43316 9-242, R227W)
# T7 sequence: T2 sequence with K192R, R219W
# ALX1 [20] = target: ALX1 (Homo sapiens, UniProt Q15699 118-204)
# VAX1 [21] = target: VAX1 (Homo sapiens, UniProt Q5SQQ9 86-172, K157R)
# HOXD13 [22] = target: HOXD13 (Homo sapiens, UniProt P35453 263-343, T313R)
# HOXD13 [23] = target: HOXD13 (Homo sapiens, UniProt P35453 263-343)
# HOXC10 = HOXC10 (Homo sapiens, UniProt Q9NYD6 254-340, K271E)
# HOXD13 [24] = target: HOXD13 (Homo sapiens, UniProt P35453 263-343, T313A)
# PITX2 = PITX2 (Homo sapiens, UniProt Q99697 72-157)
# Chain of HOXA2 (Homo sapiens, UniProt O43364 129-215, R185K) (O43364 129-215 R185K): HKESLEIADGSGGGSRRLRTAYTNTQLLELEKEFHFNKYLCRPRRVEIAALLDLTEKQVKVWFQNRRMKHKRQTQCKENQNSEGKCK
# Chain of MSX2 (Homo sapiens, UniProt P35548 130-214, F161Y) (P35548 130-214 F161Y): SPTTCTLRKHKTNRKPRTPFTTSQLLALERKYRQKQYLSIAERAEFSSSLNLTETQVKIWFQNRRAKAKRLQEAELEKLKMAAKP
# Chain of MSX2 (Homo sapiens, UniProt P35548 130-214) (P35548 130-214): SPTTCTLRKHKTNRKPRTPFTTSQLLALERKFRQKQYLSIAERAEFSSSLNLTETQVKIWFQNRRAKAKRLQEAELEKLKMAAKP
# Chain of HOXA2 (Homo sapiens, UniProt O43364 129-215) (O43364 129-215): as the sequence (O43364 129-215 R185K) above, with K57R counted along it
# Chain of HOXA2 (Homo sapiens, UniProt O43364 129-215, R185T) (O43364 129-215 R185T): as the sequence (O43364 129-215 R185K) above, with K57T counted along it
# Chain of HOXA2 (Homo sapiens, UniProt O43364 129-215, Y150S) (O43364 129-215 Y150S): as the sequence (O43364 129-215 R185K) above, with Y22S, K57R counted along it
# Chain of MSX2 (Homo sapiens, UniProt P35548 130-214, R199I) (P35548 130-214 R199I): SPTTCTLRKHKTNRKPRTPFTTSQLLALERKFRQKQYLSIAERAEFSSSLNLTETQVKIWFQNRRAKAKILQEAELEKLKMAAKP
# Chain of HOXA7 (Homo sapiens, UniProt P31268 116-202) (P31268 116-202): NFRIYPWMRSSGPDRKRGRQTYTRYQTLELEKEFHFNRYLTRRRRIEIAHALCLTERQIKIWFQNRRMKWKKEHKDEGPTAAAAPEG
# Chain of HOXA7 (Homo sapiens, UniProt P31268 116-202, W177C) (P31268 116-202 W177C): as the sequence (P31268 116-202) above, with W62C counted along it
# Chain of ALX1 (Homo sapiens, UniProt Q15699 118-204, L144V) (Q15699 118-204 L144V): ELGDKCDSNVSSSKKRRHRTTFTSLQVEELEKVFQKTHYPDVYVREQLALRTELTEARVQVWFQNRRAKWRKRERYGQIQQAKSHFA
# Chain of HOXD13 (Homo sapiens, UniProt P35453 263-343, T313R) (P35453 263-343 T313R): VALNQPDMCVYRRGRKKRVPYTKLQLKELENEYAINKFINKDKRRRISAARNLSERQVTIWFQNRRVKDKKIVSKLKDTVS
# Chain of VAX1 (Homo sapiens, UniProt Q5SQQ9 86-172, T142I) (Q5SQQ9 86-172 T142I): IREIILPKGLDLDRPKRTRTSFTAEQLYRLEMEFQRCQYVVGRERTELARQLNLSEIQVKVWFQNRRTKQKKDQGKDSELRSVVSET
# Chain of VAX1 (Homo sapiens, UniProt Q5SQQ9 86-172, K157R) (Q5SQQ9 86-172 K157R): as the sequence (Q5SQQ9 86-172 T142I) above, with I57T, K72R counted along it
# Chain of HOXD13 (Homo sapiens, UniProt P35453 263-343) (P35453 263-343): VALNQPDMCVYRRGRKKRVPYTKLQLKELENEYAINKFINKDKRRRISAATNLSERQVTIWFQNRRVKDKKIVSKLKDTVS
# Chain of HOXD13 (Homo sapiens, UniProt P35453 263-343, T313A) (P35453 263-343 T313A): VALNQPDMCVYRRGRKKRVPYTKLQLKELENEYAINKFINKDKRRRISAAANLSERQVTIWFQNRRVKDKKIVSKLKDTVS
# Chain of ALX1 (Homo sapiens, UniProt Q15699 118-204) (Q15699 118-204): as the sequence (Q15699 118-204 L144V) above, with V27L counted along it
# Chain of HOXC10 (Q9NYD6 254-340 K271E): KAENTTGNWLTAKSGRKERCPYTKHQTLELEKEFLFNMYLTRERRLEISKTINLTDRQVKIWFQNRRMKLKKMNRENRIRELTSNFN
# Chain of ALX1 (Homo sapiens, UniProt Q15699 118-204, L144R) (Q15699 118-204 L144R): as the sequence (Q15699 118-204 L144V) above, with V27R counted along it
# Chain of VAX1 (Homo sapiens, UniProt Q5SQQ9 86-172) (Q5SQQ9 86-172): as the sequence (Q5SQQ9 86-172 T142I) above, with I57T counted along it
sequence,measurement,setting,value
CCAGCTGG,binding signal,HOXA7 [1],"8.23 upbm affinity estimate (log intensity, higher = more binding, comparable within an allelic series)"
same,binding signal,HOXA2 [2],"7.34 upbm affinity estimate (log intensity, higher = more binding, comparable within an allelic series)"
same,binding signal,NKX2-6,"9.68 upbm affinity estimate (log intensity, higher = more binding, comparable within an allelic series)"
same,binding signal,HOXA2 [3],"10.4 upbm affinity estimate (log intensity, higher = more binding, comparable within an allelic series)"
same,binding signal,HOXA2 [4],"10.5 upbm affinity estimate (log intensity, higher = more binding, comparable within an allelic series)"
same,binding signal,HOXA7 [5],"8.36 upbm affinity estimate (log intensity, higher = more binding, comparable within an allelic series)"
same,binding signal,HOXA2 [6],"7.34 upbm affinity estimate (log intensity, higher = more binding, comparable within an allelic series)"
GACCCTGC,binding signal,HOXA7 [1],"8.54 upbm affinity estimate (log intensity, higher = more binding, comparable within an allelic series)"
same,binding signal,HOXA2 [2],"7.03 upbm affinity estimate (log intensity, higher = more binding, comparable within an allelic series)"
same,binding signal,MSX2 [7],"9.48 upbm affinity estimate (log intensity, higher = more binding, comparable within an allelic series)"
same,binding signal,HOXA2 [3],"10.3 upbm affinity estimate (log intensity, higher = more binding, comparable within an allelic series)"
same,binding signal,MSX2 [8],"9.31 upbm affinity estimate (log intensity, higher = more binding, comparable within an allelic series)"
same,binding signal,MSX2 [9],"9.36 upbm affinity estimate (log intensity, higher = more binding, comparable within an allelic series)"
same,binding signal,HOXA2 [4],"10.5 upbm affinity estimate (log intensity, higher = more binding, comparable within an allelic series)"
same,binding signal,HOXA7 [5],"8.43 upbm affinity estimate (log intensity, higher = more binding, comparable within an allelic series)"
same,binding signal,HOXA2 [6],"6.79 upbm affinity estimate (log intensity, higher = more binding, comparable within an allelic series)"
CCTGGTCC,binding signal,HOXA7 [1],"8.3 upbm affinity estimate (log intensity, higher = more binding, comparable within an allelic series)"
same,binding signal,PAX4 [10],"9.07 upbm affinity estimate (log intensity, higher = more binding, comparable within an allelic series)"
same,binding signal,PAX4 [11],"9.15 upbm affinity estimate (log intensity, higher = more binding, comparable within an allelic series)"
same,binding signal,MSX2 [7],"9.44 upbm affinity estimate (log intensity, higher = more binding, comparable within an allelic series)"
same,binding signal,ALX1 [12],"6.39 upbm affinity estimate (log intensity, higher = more binding, comparable within an allelic series)"
same,binding signal,PAX4 [13],"9.31 upbm affinity estimate (log intensity, higher = more binding, comparable within an allelic series)"
same,binding signal,ALX1 [14],"6.31 upbm affinity estimate (log intensity, higher = more binding, comparable within an allelic series)"
same,binding signal,PAX4 [15],"9.26 upbm affinity estimate (log intensity, higher = more binding, comparable within an allelic series)"
same,binding signal,MSX2 [8],"9.47 upbm affinity estimate (log intensity, higher = more binding, comparable within an allelic series)"
same,binding signal,PAX4 [16],"9.15 upbm affinity estimate (log intensity, higher = more binding, comparable within an allelic series)"
same,binding signal,VAX1 [17],"7.22 upbm affinity estimate (log intensity, higher = more binding, comparable within an allelic series)"
same,binding signal,MSX2 [9],"9.52 upbm affinity estimate (log intensity, higher = more binding, comparable within an allelic series)"
same,binding signal,VAX1 [18],"7.32 upbm affinity estimate (log intensity, higher = more binding, comparable within an allelic series)"
same,binding signal,PAX4 [19],"9.31 upbm affinity estimate (log intensity, higher = more binding, comparable within an allelic series)"
same,binding signal,HOXA7 [5],"8.35 upbm affinity estimate (log intensity, higher = more binding, comparable within an allelic series)"
same,binding signal,ALX1 [20],"6.34 upbm affinity estimate (log intensity, higher = more binding, comparable within an allelic series)"
same,binding signal,VAX1 [21],"7.26 upbm affinity estimate (log intensity, higher = more binding, comparable within an allelic series)"
ATATAAAA,binding signal,HOXA7 [1],"9.79 upbm affinity estimate (log intensity, higher = more binding, comparable within an allelic series)"
same,binding signal,HOXD13 [22],"10.9 upbm affinity estimate (log intensity, higher = more binding, comparable within an allelic series)"
same,binding signal,HOXD13 [23],"11.8 upbm affinity estimate (log intensity, higher = more binding, comparable within an allelic series)"
same,binding signal,HOXC10,"11.3 upbm affinity estimate (log intensity, higher = more binding, comparable within an allelic series)"
same,binding signal,HOXD13 [24],"11.7 upbm affinity estimate (log intensity, higher = more binding, comparable within an allelic series)"
same,binding signal,HOXA7 [5],"8.84 upbm affinity estimate (log intensity, higher = more binding, comparable within an allelic series)"
CTGCTTCA,binding signal,HOXA7 [1],"8.51 upbm affinity estimate (log intensity, higher = more binding, comparable within an allelic series)"
same,binding signal,PITX2,"7.83 upbm affinity estimate (log intensity, higher = more binding, comparable within an allelic series)"
same,binding signal,HOXA7 [5],"8.44 upbm affinity estimate (log intensity, higher = more binding, comparable within an allelic series)"
GAGGGACC,binding signal,HOXA7 [1],"8.55 upbm affinity estimate (log intensity, higher = more binding, comparable within an allelic series)"
same,binding signal,MSX2 [7],"9.48 upbm affinity estimate (log intensity, higher = more binding, comparable within an allelic series)"
same,binding signal,MSX2 [8],"9.7 upbm affinity estimate (log intensity, higher = more binding, comparable within an allelic series)"
same,binding signal,MSX2 [9],"9.64 upbm affinity estimate (log intensity, higher = more binding, comparable within an allelic series)"
same,binding signal,HOXA7 [5],"8.33 upbm affinity estimate (log intensity, higher = more binding, comparable within an allelic series)"
GACGCTGC,binding signal,HOXA7 [1],"8.24 upbm affinity estimate (log intensity, higher = more binding, comparable within an allelic series)"
same,binding signal,HOXA2 [2],"6.99 upbm affinity estimate (log intensity, higher = more binding, comparable within an allelic series)"
same,binding signal,HOXA2 [3],"10.4 upbm affinity estimate (log intensity, higher = more binding, comparable within an allelic series)"
same,binding signal,HOXA2 [4],"10.4 upbm affinity estimate (log intensity, higher = more binding, comparable within an allelic series)"
same,binding signal,HOXA7 [5],"8.35 upbm affinity estimate (log intensity, higher = more binding, comparable within an allelic series)"
same,binding signal,HOXA2 [6],"7.11 upbm affinity estimate (log intensity, higher = more binding, comparable within an allelic series)"

# Source: publication PMC11006913
